{"source": "PubChem BioAssay AID602438", "about": "(Sanford-Burnham Center for Chemical Genomics, 2012)", "note": "About 3,100 (0.86%) of roughly 360,000 compounds were called active.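 How the source made its calls: active means inhibition or corrected inhibition above about 18%, plus a signal ratio from 0.5 to 1.5 (limit read from the data, passing the limit was not always enough); inactive means the rest.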 Shown is part of a subset that was picked to be rich in actives."}
{"target": "Neuropilin-1 (Homo sapiens) (UniProt O14786)", "sequence (O14786 whole entry, looked up)": "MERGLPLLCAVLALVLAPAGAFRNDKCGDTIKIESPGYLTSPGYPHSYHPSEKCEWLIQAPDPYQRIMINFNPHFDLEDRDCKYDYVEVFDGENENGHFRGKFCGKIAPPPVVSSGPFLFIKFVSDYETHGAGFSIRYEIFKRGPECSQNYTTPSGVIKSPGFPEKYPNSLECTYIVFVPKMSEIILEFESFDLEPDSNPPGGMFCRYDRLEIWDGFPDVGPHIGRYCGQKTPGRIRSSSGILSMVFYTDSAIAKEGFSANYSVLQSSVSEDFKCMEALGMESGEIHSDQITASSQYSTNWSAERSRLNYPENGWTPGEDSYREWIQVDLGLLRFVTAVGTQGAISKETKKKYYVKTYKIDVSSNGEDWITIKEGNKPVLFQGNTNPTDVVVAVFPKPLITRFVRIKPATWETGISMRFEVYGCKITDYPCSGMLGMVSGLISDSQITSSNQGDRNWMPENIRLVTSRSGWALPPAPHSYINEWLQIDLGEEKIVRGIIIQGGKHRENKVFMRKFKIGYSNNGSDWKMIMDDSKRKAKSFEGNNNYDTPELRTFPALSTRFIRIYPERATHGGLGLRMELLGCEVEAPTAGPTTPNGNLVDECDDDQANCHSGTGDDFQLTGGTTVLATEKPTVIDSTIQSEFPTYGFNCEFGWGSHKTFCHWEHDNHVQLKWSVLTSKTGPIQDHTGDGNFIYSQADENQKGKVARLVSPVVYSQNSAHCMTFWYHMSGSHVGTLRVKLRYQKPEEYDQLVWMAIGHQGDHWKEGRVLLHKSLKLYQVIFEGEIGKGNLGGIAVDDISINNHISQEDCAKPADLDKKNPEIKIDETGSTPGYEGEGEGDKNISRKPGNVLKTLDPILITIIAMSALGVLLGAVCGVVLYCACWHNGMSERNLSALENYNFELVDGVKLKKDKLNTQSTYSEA", "test": "NRP-1/CendR peptide interaction modulators – biochemical, fluorescence polarization, uHTS, primary screen (AID 602438)", "conditions": "FAM-RPARPAR peptide binding to NRP-1, fluorescence polarization; at 25 µM; hits give high values"}
{"molecule": "Cc1ccc(-c2nc(CS(=O)CC(=O)N3CCN(c4ncccn4)CC3)c(C)o2)cc1", "note": "(configuration not stated)", "inhibition": "-11.2% (inactive)"}
{"molecule": "CCOC(=O)c1ccc2[nH]c3c(c2c1)CCCC3NC=O", "note": "(configuration not stated)", "inhibition": "-0.5% (inactive)"}
{"molecule": "CC1C(=O)N(Cc2cn(CC3CCCCC3)nn2)CCS(=O)(=O)N1Cc1ccc(-c2cccc(N(C)C)c2)cc1", "note": "(configuration not stated)", "inhibition": "-7% (inactive)"}
{"molecule": "O=C(c1ccc(N2CCCC2=O)cc1)N1CCN(c2ccc(C(F)(F)F)cc2[N+](=O)[O-])CC1", "inhibition": "-0.8% (inactive)"}
{"molecule": "CC(C)(C)S(=O)(=O)c1ccccc1-c1noc(-c2ccccc2)c1C(N)=O", "inhibition": "42.7% (active)"}
{"molecule": "CCOC(=O)N1CCC(N(CCOC)C(=O)Nc2ccc(C)c(C)c2)CC1", "inhibition": "-9.1% (inactive)"}
{"molecule": "Cc1ccc(C(=O)OCC(=O)NC(=O)Cc2ccccc2)c(O)c1", "inhibition": "20.4% (active)"}
{"molecule": "COc1ccccc1C(=O)COC(=O)COc1ccc(C#N)cc1", "inhibition": "28.5% (active)"}
{"molecule": "Cc1ccc(S(=O)(=O)N(C)c2ccc(OCC(=O)OCc3ccc(C#N)cc3)cc2)cc1", "inhibition": "-6.5% (inactive)"}
{"molecule": "COCC1CCN(C(=O)CCc2nnc(C3(c4ccc(Cl)cc4)CCC3)o2)C1", "note": "(configuration not stated)", "inhibition": "11.4% (inactive)"}
{"molecule": "CC1=C(C(N)=O)C(c2sccc2C)n2nnnc2N1", "note": "(configuration not stated)", "inhibition": "-5.6% (inactive)"}
{"molecule": "Cc1cc2oc(=O)cc(-c3ccccc3)c2c(C)c1-c1ccc(OC(F)(F)F)cc1", "inhibition": "0.8% (inactive)"}
{"molecule": "COc1ccc(NS(=O)(=O)c2ccc(C)c(C(=O)NCC(c3cccs3)N3CCOCC3)c2)cc1", "note": "(configuration not stated)", "inhibition": "6.2% (inactive)"}
{"molecule": "COc1cccc2c(O)cc(=O)n(C)c12", "inhibition": "19.9% (active)"}
{"molecule": "Cc1cccc(OCC(=O)NC2CC(C)(C)NC(C)(C)C2)c1", "inhibition": "-1.1% (inactive)"}
{"molecule": "C[C@@H]1CC[C@]2(O[C@@H](CCO)C[C@H](O)[C@H]2O)O1", "inhibition": "-18.9% (inactive)"}
{"molecule": "COc1cc(OC)cc(C(=O)N[C@H](C(=O)NNC(=O)c2ccc(Br)cc2)C(C)C)c1", "inhibition": "22.8% (active)"}
{"molecule": "CCCCN1CCNC1=S", "inhibition": "-6.7% (inactive)"}
{"molecule": "CCOC(=O)CN1CC23C=CC(O2)C(C(=O)Nc2ccc(F)cc2)C3C1=O", "note": "(configuration not stated)", "inhibition": "-3.4% (inactive)"}
{"molecule": "COc1ccccc1CNC(=O)C1Cc2ccccc2C(=O)O1", "note": "(configuration not stated)", "inhibition": "-8.4% (inactive)"}
{"molecule": "O=C(/C=C/Nc1ccccc1)c1cnc(-c2ccccc2)s1", "inhibition": "5.7% (inactive)"}
{"molecule": "COc1ccccc1N1CCN(C(=O)c2cc(=O)c3cc(C)cc(C)c3o2)CC1", "inhibition": "14.6% (inactive)"}
{"molecule": "CC(C)CN(C(=O)c1cccc(S(=O)(=O)N2CCCCC2)c1)C1CCS(=O)(=O)C1", "note": "(configuration not stated)", "inhibition": "-6.3% (inactive)"}
{"molecule": "O=C1OC(Cc2ccccc2)C(c2ccccc2)C1=O", "note": "(configuration not stated)", "inhibition": "24.2% (active)"}
{"molecule": "CC(C)Oc1ccc(C(CC(=O)N2CCOCC2)C(C)C)cc1", "note": "(configuration not stated)", "inhibition": "9% (inactive)"}
{"molecule": "O=c1ccc(S(=O)(=O)N2CCCC2)cn1Cc1nc(-c2ccccc2)no1", "inhibition": "3.3% (inactive)"}
{"molecule": "O=c1cc(Cl)c2ccccc2n1-c1ccccc1", "inhibition": "0% (inactive)"}
{"molecule": "Cc1ccc(O)c(NC(=O)c2cc(-c3ccco3)on2)c1", "inhibition": "-12.1% (inactive)"}
{"molecule": "C/C=N/NC(=O)CCCC(=O)N/N=C/C", "inhibition": "15% (inactive)"}
{"molecule": "COCC(=O)Nc1cc(C(=O)OC)cc(C(=O)OC)c1", "inhibition": "5.2% (inactive)"}
{"molecule": "Cc1ccc(NC(=O)CCN2C(=O)c3ccccc3C2=O)cc1C", "inhibition": "15.6% (inactive)"}
{"molecule": "COCCN(C(=O)COC(=O)Cc1cccc(OC)c1)c1c(N)n(Cc2ccccc2)c(=O)[nH]c1=O", "inhibition": "3.8% (inactive)"}
{"molecule": "Cc1coc2c1c(C)cc1oc(=O)c(CC(=O)NCC(=O)N[C@H](C(=O)O)C(C)C)c(C)c12", "inhibition": "-3.3% (inactive)"}
{"molecule": "O=C(Cc1ccccc1)Nc1cccc(C(=O)N/N=C/c2ccco2)c1", "inhibition": "-32.3% (inactive)"}
{"molecule": "CC(=O)N1c2ccc(S(=O)(=O)N3CCC(C(=O)NC4CCCC(C)C4C)CC3)cc2CC1C", "note": "(configuration not stated)", "inhibition": "1.3% (inactive)"}
{"molecule": "O=C(NCCCCO)C(F)(F)C(F)(F)C(F)(F)C(=O)NCCCCO", "inhibition": "11.3% (inactive)"}
{"molecule": "Cc1csc(=O)n1CCC(=O)OCC(=O)NNC(=O)c1ccc(Br)cc1", "inhibition": "-1.9% (inactive)"}
{"molecule": "Cc1cc(C(=O)COc2ccccc2[N+](=O)[O-])c(C)n1-c1cccc(S(=O)(=O)N2CCOCC2)c1", "inhibition": "-14.8% (inactive)"}
{"molecule": "COc1cc(/C=C/C2=CC(C)(C)NC(=S)N2)cc(OC)c1OC", "inhibition": "3.9% (inactive)"}
{"molecule": "COC(=O)c1c(C)[nH]c(C(=O)/C=C/c2ccc(Cl)cc2)c1C", "inhibition": "41% (active)"}
{"molecule": "O=C(CNCc1ccco1)Nc1cc(S(=O)(=O)N2CCOCC2)ccc1N1CCCC1", "inhibition": "7.8% (inactive)"}
{"molecule": "CCN(CC(=O)Nc1ccc(OC)cc1)C(=O)c1ccc(=O)n(Cc2ccccc2)n1", "inhibition": "4.7% (inactive)"}
{"molecule": "CCCCn1nnnc1C(c1cc2ccccc2o1)N(C)Cc1ccc(Cl)c(Cl)c1", "note": "(configuration not stated)", "inhibition": "26.3% (active)"}
{"molecule": "O=C(Cn1ncc2c3ccccc3n(Cc3ccccc3)c2c1=O)NCCCN1CCOCC1", "inhibition": "8.8% (inactive)"}
{"molecule": "Cc1cc(OCCOc2cccc3cccnc23)c(C)cc1Cl", "inhibition": "-14.2% (inactive)"}
{"molecule": "CCN(CC)S(=O)(=O)c1ccc(C(=O)N2CCN(C3=NS(=O)(=O)c4ccccc43)CC2)cc1", "inhibition": "-0.8% (inactive)"}
{"molecule": "Cc1cc(NS(=O)(=O)c2ccc(NC(=O)C(C)Oc3cccc(C)c3C)cc2)nc(C)n1", "note": "(configuration not stated)", "inhibition": "-7.8% (inactive)"}
